From PubChem
A selection: hits, their analogues and other compounds. The true share with any hit is near 6.7%.
C diff growth: C. difficile growth inhibition; 0.25% of 86,000 active; growth activity, negative = inhibition, % at 16 µg/mL (by protocol); Clostridium difficile clinical isolate growth, OD600, 24 h; hits give low values;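 active = mean growth activity at or below -80% and every replicate also at or below -80%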;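 also: 0% = DMSO wells and -100% = levofloxacin 16 µg/mL wells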
Tcruzi prolif: T. cruzi proliferation inhibition | T. cruzi beta-gal in NIH3T3, GalScreen luminescence, 90 h | inhibition, % at 8.34 µM | 5.9% of 77,000 active;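 active = mean inhibition above about 93%, with at least 55% of replicates each passing it, limit read from the data, passing the limit was not always enough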
Pf Dd2 growth: P. falciparum Dd2 growth inhibition. activity change, % at 10 µM. SYBR Green, 72 h; hits give low values. 2.3% of 94,000 active; in the data active = activity change below about -80%
* marks the source's active call; other numbers are inactive results; · = no result shown.

SMILES	C diff growth	Tcruzi prolif	Pf Dd2 growth
CCC(=O)N(C)C[C@@H]1Oc2cc(C#Cc3ccccc3)ccc2S(=O)(=O)N([C@H](C)CO)C[C@@H]1C	-7	·	-72
COc1cccc(NC(=O)N2C[C@@H](O)COC[C@H]3O[C@@H](CC(=O)NCc4ccccc4F)CC[C@@H]32)c1	-5	·	22
C[C@H]1CN([C@@H](C)CO)S(=O)(=O)c2ccc(C#Cc3ccccn3)cc2O[C@@H]1CN(C)Cc1ccccc1	-12	75	-43
C/C=C/c1ccc([C@@H]2[C@@H](CO)N(C(C)=O)C23CN(C(=O)NC2CCCCC2)C3)cc1	-8	·	19
Cc1noc(C)c1NC(=O)Nc1ccc2c(c1)CC(=O)N([C@H](C)CO)C[C@H](C)[C@@H](CN(C)C(=O)Nc1ccc3c(c1)OCO3)O2	-4	-10	1
COc1cccc(C#Cc2cnc3c(c2)C(=O)N([C@H](C)CO)C[C@H](C)[C@H](CN(C)C(=O)C2CCCCC2)O3)c1	0	·	-86*
COc1ccccc1-c1ccc([C@H]2[C@@H](CO)N(C(=O)C3CCCCC3)[C@H]2C#N)cc1	3	74	6
COc1ccccc1NC(=O)N[C@@H]1CC[C@H](CC(=O)N[C@H](C)c2ccccc2)O[C@H]1CO	·	-9	19
COc1cccc(S(=O)(=O)N2CCCCN3[C@H](CO)[C@H](c4ccc(-c5cncnc5)cc4)[C@H]3C2)c1	7	82	9
C[C@H]1CN([C@@H](C)CO)S(=O)(=O)c2ccc(-c3cccc(F)c3)cc2O[C@@H]1CN(C)S(C)(=O)=O	·	-47	15
C[C@H]1CN([C@@H](C)CO)C(=O)Cc2cc(NS(=O)(=O)c3ccc(Cl)cc3)ccc2O[C@@H]1CN(C)Cc1ccc(C(=O)Nc2ccccc2N)cc1	2	·	-85*
C[C@@H]1CN([C@@H](C)CO)C(=O)Cc2cc(NC(=O)Nc3ccc4c(c3)OCO4)ccc2O[C@H]1CN(C)Cc1ccc(Oc2ccccc2)cc1	11	94	-81*
C/C=C/c1ccc2c(c1)O[C@@H](CN(C)C(=O)Nc1cccc(F)c1)[C@@H](C)CN([C@@H](C)CO)S2(=O)=O	4	-53	-31
C[C@H](CO)N1C[C@H](C)[C@H](CN(C)Cc2ccccc2F)Oc2cc(C3=CCCC3)ccc2S1(=O)=O	-2	76	-75
C[C@@H]1CCCCO[C@H](CN(C)Cc2ccc(C(=O)Nc3ccccc3N)cc2)[C@@H](C)CN([C@H](C)CO)C(=O)c2cc(NS(=O)(=O)c3ccccc3)ccc2O1	-1	·	-89*
COc1ccc(NC(=O)Nc2ccc3c(c2)C(=O)N([C@@H](C)CO)C[C@@H](C)[C@@H](CN(C)S(=O)(=O)c2ccc(F)cc2)OCCCC[C@@H](C)O3)cc1	-6	38	-68
C[C@H](CO)N1C[C@H](C)[C@@H](CN(C)C(=O)Nc2cccc3ccccc23)OCCCC[C@H](C)Oc2ccc(NC(=O)C3CCCCC3)cc2C1=O	-14	64	-75
C[C@@H]1CCCCO[C@H](CN(C)C(=O)Nc2ccccc2)[C@H](C)CN([C@@H](C)CO)C(=O)c2cc(NC(=O)C3CCCCC3)ccc2O1	0	57	-71
C[C@H](O)C#Cc1ccc2c(c1)O[C@@H](CN(C)C(=O)Nc1ccccc1)[C@@H](C)CN([C@H](C)CO)S2(=O)=O	5	64	-37
CC(C)(C)[S@](=O)N1Cc2cc(C(=O)N[C@H]3CCN(Cc4ccccc4)C3)nc(-c3cccc(-c4cccnc4)c3)c2[C@@H]1CCO	-5	·	-34
COc1ccc(S(=O)(=O)Nc2ccc3c(c2)C(=O)N([C@@H](C)CO)C[C@@H](C)[C@@H](CN(C)S(=O)(=O)c2ccc(OC)cc2)OCCCC[C@H](C)O3)cc1	0	63	-85*
C[C@H]1CN([C@@H](C)CO)S(=O)(=O)c2ccc(C#Cc3ccncc3)cc2O[C@@H]1CN(C)S(=O)(=O)c1ccc(F)cc1	-2	98	-88*
CCCN(C)C[C@H]1Oc2cc(C#Cc3ccccc3F)ccc2S(=O)(=O)N([C@H](C)CO)C[C@H]1C	10	80	-74
C[C@H]1CN([C@@H](C)CO)C(=O)c2cccc(NS(C)(=O)=O)c2O[C@H]1CN(C)C(=O)NC1CCCCC1	3	·	9
COc1ccccc1S(=O)(=O)N[C@H]1CC[C@@H](CCn2cc(C3CCCC3)nn2)O[C@@H]1CO	14	·	-93*
SMILES	C diff growth	Tcruzi prolif	Pf Dd2 growth
C[C@@H]1CN([C@@H](C)CO)C(=O)Cc2cc(NS(C)(=O)=O)ccc2O[C@H]1CN(C)Cc1ccc(-c2ccccc2)cc1	27	88	-1
C[C@H]1CN([C@@H](C)CO)C(=O)c2cccc(NS(=O)(=O)c3ccccc3)c2O[C@H]1CN(C)Cc1ccccc1	0	58	-30
O=C(CC(F)(F)F)N1C[C@@H]2[C@H](c3ccccc31)[C@@H](CO)N2C(=O)CN1CCOCC1	-5	4	-8
COc1ccc(S(=O)(=O)N(C)C[C@@H]2OCCCC[C@@H](C)Oc3ccc(NC(=O)c4ccccc4)cc3C(=O)N([C@H](C)CO)C[C@H]2C)cc1	15	87	-85*
C[C@H]1CN([C@@H](C)CO)C(=O)c2cccc(NC(=O)Nc3ccc(C(F)(F)F)cc3)c2O[C@@H]1CN(C)C(=O)Nc1ccc2c(c1)OCO2	65	38	-3
C[C@H]1CN([C@@H](C)CO)C(=O)c2cccc(NC(=O)C3CCCCC3)c2O[C@H]1CN(C)Cc1ccc(-c2ccccc2)cc1	15	-77	-23
C[C@@H]1CN([C@@H](C)CO)S(=O)(=O)c2ccc(C#CC3(O)CCCC3)cc2O[C@H]1CN(C)C(=O)c1ccccc1	-9	51	-86*
CCCNC(=O)[C@@H]1[C@@H](CO)[C@@H]2Cn3c(cccc3=O)[C@H]1N2C(=O)NCCC	-1	-56	-8
COc1ccc2c3c(n(C)c2c1)[C@@H](CO)N(C(=O)Nc1ccc(F)cc1)CC31CCN(C(=O)c2ccc3c(c2)OCO3)CC1	0	·	-71
C[C@@H]1CN([C@@H](C)CO)C(=O)c2cc(C3=CCCCC3)cnc2O[C@@H]1CN(C)C(=O)c1ccc2c(c1)OCO2	7	21	-4
CO[C@@H]1CN(C)C(=O)c2ccc(NC(=O)c3ccccc3F)cc2OC[C@H](C)N(C)C[C@H]1C	0	1	5
COc1ccc(CN(C)C[C@H]2OCCCC[C@@H](C)Oc3ccc(NS(=O)(=O)c4ccc(F)cc4)cc3C(=O)N([C@H](C)CO)C[C@@H]2C)cc1	0	3	-34
C[C@@H]1CN([C@@H](C)CO)C(=O)c2c(c3ccccc3n2C)-c2ccccc2CO[C@H]1CN(C)C(=O)Cc1ccccc1	-7	20	-86*
C/C=C/c1ccc2c(c1)[C@@H]1[C@@H](CCN1C(=O)C1CCCC1)[C@H](CO)N2	4	·	-80
C[C@@H]1CCCCO[C@H](CN(C)C(=O)Nc2ccc(C(F)(F)F)cc2)[C@H](C)CN([C@@H](C)CO)C(=O)c2cc(NC(=O)Nc3ccccc3)ccc2O1	0	·	-82*
